Where “and” joins values, the source holds several entries; their conditions need not be identical. Equal entries are not always repeated. Records with an inconclusive call do not appear. Calls of active or inactive are those of the source. Unless noted, calls come from the whole dose curve; as a rule, active = well fitted curve in the direction sought with a large enough effect in the repeat runs; inconclusive = weak or mixed curves; inactive = no such curve, though single readings can be large; an effect the other way counts as inactive or inconclusive.
How the values were obtained:
[1] = qHTS assay to identify small molecule agonists of H2AX - cell viability counter screen (AID 1224847; calls by dose curve;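 note: wild-type CHO-K1 cells; top concentration of the series differs between compounds; nearly all actives have a fitted effect of over 30% in size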)
Summary of the method: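 After overnight plating of 1000 CHO-K1 cells per well, a 15-concentration compound series was applied for 3 hr at 37C. Luminescence from CellTiter-Glo, read following 30 min at room temperature, reflected cell viability.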

[2] = qHTS RealTime-Glo MT Cell Viability Assay in HepG2 cells - 24 hour (AID 1224867); note: nearly all actives have a fitted effect of over 50% in size
Summary of the method: (§1)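 HepG2 suspension premixed with RealTime-Glo reagents is plated at 600 cells per well and left 5 h at 37 C/5% CO2. Compounds in DMSO then go in, and bioluminescence reflecting viable cell number is recorded over 40 h.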

[3] = qHTS RealTime-Glo MT Cell Viability Assay in HEK293 cells - 32 hour (AID 1224868); note: top concentration of the series differs between compounds; nearly all actives have a fitted effect of over 50% in size
Summary of the method: (§2)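 Reads taken at 0, 8, 16, 24, 32 and 40 h from the same wells. HEK293 cells (600/well) carried RealTime-Glo reagents from seeding, with compound added after a 5 h settle at 37 C.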

[4] = A CellTox Green Cytotoxicity Assay to monitor cytotoxicity in HEK293 cells - 0 hour (AID 1224869); note: nearly all actives have a fitted effect of over 50% in size
Summary of the method: (§3)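 HEK293 cells, 600/well, were preincubated 5 hours and then exposed to compounds at 37 C for up to 40 hours. A cell-impermeant cyanine dye staining dead-cell DNA was read by fluorescence at 0, 8, 16, 24, 32 and 40 h time points.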

[5] = qHTS RealTime-Glo MT Cell Viability Assay in HepG2 cells - 40 hour (AID 1224870); note: nearly all actives have a fitted effect of over 50% in size
Summary of the method: (§4)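 HepG2 cells (600/well) mixed with RealTime-Glo MT reagent, settled 5 h at 37 C/5% CO2 before compound addition. Nonlytic NanoLuc luminescence from viable-cell prosubstrate reduction read repeatedly during 40 h treatment at 37 C.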

[6] = A CellTox Green Cytotoxicity Assay to monitor cytotoxicity in HEK293 cells - 40 hour (AID 1224871); note: nearly all actives have a fitted effect of over 45% in size
Summary of the method: as §3

[7] = qHTS RealTime-Glo MT Cell Viability Assay in HEK293 cells - 16 hour (AID 1224872)
Summary of the method: as §2

[8] = qHTS RealTime-Glo MT Cell Viability Assay in HEK293 cells - 40 hour (AID 1224874); settings: RealTime-Glo luminescence; max response: hits give low values; note: nearly all actives have a fitted effect of over 50% in size
Summary of the method: (§5)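 600 cells/well were plated with the nonlytic NanoLuc/prosubstrate reagent, pre-incubated 5 h, then given 23 nL of compound in DMSO. Incubation at 37 C for 40 h, with luminescence from viable-cell-reduced substrate read repeatedly from 0 h.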

[9] = A CellTox Green Cytotoxicity Assay to monitor cytotoxicity in HEK293 cells - 24 hour (AID 1224875); note: series mostly up to about 77 µM; nearly all actives have a fitted effect of over 45% in size
Summary of the method: as §3

[10] = qHTS RealTime-Glo MT Cell Viability Assay in HepG2 cells - 32 hour (AID 1224877); note: nearly all actives have a fitted effect of over 55% in size
Summary of the method: as §1

[11] = A CellTox Green Cytotoxicity Assay to monitor cytotoxicity in HepG2 cells - 24 hour (AID 1224878); note: nearly all actives have a fitted effect of over 45% in size
Summary of the method: (§6)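 HepG2 cells, 600/well, preincubated 5 h with CellTox Green dye, then exposed to Tox21 compounds in DMSO at 37 C for up to 40 h. Dead-cell DNA fluorescence read at the indicated time point.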

[12] = A CellTox Green Cytotoxicity Assay to monitor cytotoxicity in HepG2 cells - 40 hour (AID 1224879); note: nearly all actives have a fitted effect of over 40% in size
Summary of the method: as §6

[13] = qHTS RealTime-Glo MT Cell Viability Assay in HEK293 cells - 0 hour (AID 1224880); note: top concentration of the series differs between compounds; nearly all actives have a fitted effect of over 45% in size
Summary of the method: as §5

[14] = A CellTox Green Cytotoxicity Assay to monitor cytotoxicity in HEK293 cells - 32 hour (AID 1224881); note: nearly all actives have a fitted effect of over 40% in size
Summary of the method: as §3

[15] = A CellTox Green Cytotoxicity Assay to monitor cytotoxicity in HepG2 cells - 0 hour (AID 1224882); note: nearly all actives have a fitted effect of over 35% in size
Summary of the method: as §6

[16] = A CellTox Green Cytotoxicity Assay to monitor cytotoxicity in HepG2 cells - 32 hour (AID 1224883); note: nearly all actives have a fitted effect of over 50% in size
Summary of the method: as §6

[17] = A CellTox Green Cytotoxicity Assay to monitor cytotoxicity in HEK293 cells - 8 hour (AID 1224884); note: nearly all actives have a fitted effect of over 35% in size
Summary of the method: as §3

[18] = qHTS RealTime-Glo MT Cell Viability Assay in HepG2 cells - 8 hour (AID 1224873); note: nearly all actives have a fitted effect of over 55% in size
Summary of the method: as §4

[19] = A CellTox Green Cytotoxicity Assay to monitor cytotoxicity in HepG2 cells - 16 hour (AID 1224876); note: nearly all actives have a fitted effect of over 45% in size
Summary of the method: as §6
% is set by controls: 0 for no effect and ±100 for the full control effect.

c1c[nH]cn1
inactive: Potency [1] | outcome [2] | Potency [3] | outcome [4] | outcome [5] | Potency [6] | Potency [7] | max response [8] 11.4% and 19.2% | Potency [9] | outcome [10] | Potency [11] | Potency [12] | Potency [13] | Potency [14] | outcome [15] | Potency [16] | outcome [17]

CC(c1cc2ccccc2s1)N(O)C(N)=O (stereo unspecified)
inactive: Potency [1] | outcome [2] | Potency [3] | outcome [4] | outcome [5] | Potency [6] | Potency [7] | outcome [18] | max response [8] -14.9% and -8.57% | Potency [9] | outcome [10] | Potency [11] | Potency [12] | Potency [13] | Potency [14] | outcome [15] | Potency [16] | outcome [17]

CC1CCC(C(C)C)C(O)C1 (stereo unspecified)
inactive: Potency [1] | outcome [2] | Potency [3] | outcome [4] | outcome [5] | Potency [6] | Potency [7] | outcome [18] | max response [8] -2.01% and 1.75% | Potency [9] | Potency [19] | outcome [10] | Potency [11] | Potency [12] | Potency [13] | outcome [15] | Potency [16] | outcome [17]

C=CCOC(=O)c1ccccc1C(=O)OCC=C
inactive: Potency [1] | outcome [2] | Potency [3] | outcome [4] | outcome [5] | Potency [6] | Potency [7] | outcome [18] | max response [8] 6.21% and 2.3% | Potency [9] | outcome [10] | Potency [11] | Potency [12] | Potency [13] | outcome [15] | Potency [16] | outcome [17]

COc1ccc2cc([C@H](C)C(=O)O)ccc2c1
inactive: Potency [1] | outcome [2] | Potency [3] | outcome [4] | outcome [5] | Potency [6] | Potency [7] | outcome [18] | Potency [9] | outcome [10] | Potency [11] | Potency [12] | Potency [13] | Potency [14] | outcome [15] | Potency [16] | outcome [17]

CC1=CCC2CC1C2(C)C (stereo unspecified)
inactive: Potency [1] | outcome [2] | Potency [3] | outcome [4] | outcome [5] | Potency [6] | Potency [7] | outcome [18] | max response [8] -11.4% and 10.5% | Potency [9] | Potency [19] | outcome [10] | Potency [11] | Potency [12] | Potency [13] | outcome [15] | Potency [16] | outcome [17]

CC(C)c1ccc(S(=O)(=O)O)cc1
inactive: Potency [1] | outcome [2] | Potency [3] | outcome [4] | outcome [5] | Potency [6] | Potency [7] | outcome [18] | max response [8] -1.12% and 9.2% | outcome [10] | Potency [11] | Potency [12] | Potency [13] | Potency [14] | outcome [15] | Potency [16] | outcome [17]

Cc1cc(C)c(C)cc1C
inactive: Potency [1] | outcome [2] | Potency [3] | outcome [4] | outcome [5] | Potency [6] | Potency [7] | outcome [18] | max response [8] 0.583% and -29% | Potency [9] | outcome [10] | Potency [11] | Potency [12] | Potency [13] | Potency [14] | outcome [15] | Potency [16] | outcome [17]

O=[N+]([O-])c1ccc(/C=C/c2ccc([N+](=O)[O-])cc2S(=O)(=O)O)c(S(=O)(=O)O)c1
inactive: Potency [1] | outcome [2] | Potency [3] | outcome [4] | outcome [5] | Potency [6] | Potency [7] | outcome [18] | Potency [9] | Potency [19] | outcome [10] | Potency [11] | Potency [12] | Potency [13] | outcome [15] | Potency [16] | outcome [17]

Cc1cnc(C(=O)NCCc2ccc(S(=O)(=O)NC(=O)NC3CCCCC3)cc2)cn1
inactive: Potency [1] | outcome [2] | Potency [3] | outcome [4] | outcome [5] | Potency [6] | Potency [7] | outcome [18] | max response [8] 11.5% and 10.1% | Potency [9] | Potency [19] | outcome [10] | Potency [11] | Potency [12] | Potency [13] | Potency [14] | outcome [15] | Potency [16] | outcome [17]

CC(=O)OCC(=O)[C@@]12N=C(C)O[C@@H]1C[C@H]1[C@@H]3CCC4=CC(=O)C=C[C@]4(C)[C@H]3[C@@H](O)C[C@@]12C
inactive: Potency [1] | outcome [2] | Potency [3] | outcome [4] | outcome [5] | Potency [6] | Potency [7] | outcome [18] | max response [8] -2.48% and 0.51% | Potency [9] | outcome [10] | Potency [11] | Potency [12] | Potency [13] | Potency [14] | outcome [15] | Potency [16] | outcome [17]

Oc1cccc2ccccc12
inactive: Potency [1] | outcome [2] | Potency [3] | outcome [4] | outcome [5] | Potency [6] | Potency [7] | outcome [18] | max response [8] -13.2% and -5.72% | Potency [9] | Potency [19] | outcome [10] | Potency [11] | Potency [12] | Potency [13] | Potency [14] | outcome [15] | Potency [16] | outcome [17]

CCOC(=O)NNc1nncc2ccccc12
inactive: Potency [1] | outcome [2] | Potency [3] | outcome [4] | outcome [5] | Potency [6] | Potency [7] | max response [8] 3.91% and 1.02% | Potency [9] | Potency [19] | outcome [10] | Potency [11] | Potency [12] | Potency [13] | Potency [14] | outcome [15] | Potency [16] | outcome [17]
